# The full ranking holds about 25,000 sequences; the median of “ln(normalized median fluorescence intensity)” is about 9.7, and the highest 2% start at about 11. This is one part of a sample in which the highest values are shown more often than they occur.
# Tested on: PfAP2-HC AP2 domain (GST-tagged)
# Test: gcPBM binding intensity (ln(normalized median fluorescence intensity)); higher = stronger DNA binding
# Method in brief: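 The highest Masliner-normalised natural-log median intensity across replicate spots of either probe orientation is reported as binding intensity. GST-tagged P. falciparum DNA-binding domains expressed in E. coli were applied for 1 h to an Agilent 4 × 180k array of primer-extended double-stranded 36-bp intergenic genomic probes plus negative controls, and bound protein was detected with Alexa488 anti-GST antibody and scanned at 488 nm.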
row,Sequence,gcPBM binding intensity (ln)
1,GATGAATAAATCAAAGCACACATACACCCACATATA [CACACA_site7986],11.2
2,AGGTGATTAATATATACACACATACATATATATATA [CACACA_site8913],10
3,TTTAAGCAAAAACACACACACATATATATATATATA [CACACA_site349],11.1
4,CAATGTTGTACATACACACACACAAAAAAAAAATAA [CACACA_site2407],11.4
5,AAAAAAAAAAAACACACACACACACCCATATACATA [CACACA_site2664],11
6,TCAATAATAAAAAACACACACAAAAAAAAATAATTA [CACACA_site2798],10.2
7,ATTTCACAGAGACACACACACAATATATTTCCTTTT [CACACA_site7773],10.3
8,AAAAATAAAGGATATACACACTAATTATATATATAT [CACACA_site5550],9.91
9,AAATACTTATTCGTGGTGCAACAATTTTAAAAATTA,9.49
10,TAATAATACCCAAGCACACACACACCCATATATATA [CACACA_site4831],10.6
11,AGAAGGTAAAAACACACACACACATACAAAAAAAAA [CACACA_site3767],10.7
12,CATTTGCACCCGCACACACACATAAAAAGAAAAATA [CACACA_site4350],11.1
13,AATAAATTGAAACACACACACACATATATATATATA [CACACA_site848],11.2
14,AGAAAAGAGAAATGGGCACACACACCCATATTATAT [CACACA_site8433],10.1
15,ATATAAAATAGACACGCACACAAAAAAAAAAAAAAA [CACACA_site3522],10.4
16,AAAAAAAAAAAACACACACACACACCCATATATAAA [CACACA_site1170],11.1
17,AATATATATATAAATAATATACCTATATATTTTTTG [XGTACX_negctrl_site407],9.61
18,AACATACAGAAACACACACACACACCCACACCCACA [CACACA_site493],11.5
19,TTAAAATTTTTCAAAAGTACATAAATAATATATATT [XGTACX_site4694],9.32
20,CTTTGTGTTAAAAGTAGTACACCAAAAATATGACTT [XGTACX_site622],9.55
21,AAAAAAAAAAAATGTGCACACGCGTACAGACAAAAA [CACACA_site2005],10.3
22,CACAGACACGGACACACACACACACCCACATATATA [CACACA_site4355],11.5
23,ATGTCCTATATTAGTACACACATGAAAATATAAATA [CACACA_site7497],9.66

row,Sequence,gcPBM binding intensity (ln)
1,AAAAAAAAAAAAAACACACACACACCCATACAAAAT [CACACA_site1446],11.6
2,TATGTGTTCAGTATTGCACACACACTCCAAAATAAA [CACACA_site8018],10
3,GTATGAAATTATAATAGTACATATAAATAAAAAAAA [XGTACX_site8955],9.85
4,ATCGGTAATATTAACACACACATTTATTTATATTTA [CACACA_site6638],10.1
5,TATTATATAAAATATTTTATTATATCATCTTCTCTA [XGTACX_negctrl_site319],9.44
6,TCATTCATAAAAATAACACACAAAAAAAAAAAAAAA [CACACA_site1800],9.62
7,AATATGTACAGACATACACACATATTTATATTTATA [CACACA_site6694],9.88
8,AATTCAAATATAAATACACACACATAGCTACAAAAT [CACACA_site9386],10.3
9,TATATACTCAAACACACACACACATACACAGACATA [CACACA_site5025],10.7
10,AAAAAGGAGAAACACACACACACACCCATATATATA [CACACA_site905],10.7
11,TATAAATATAGACACACACACACCAAAGCGTAGCGC [CACACA_site6179],10.3
12,CATACACATAGACACACACACATATATACCTATATA [CACACA_site6644],10.8
13,ATTTTTTTTATTTTTTCAATATATATATATATATAT [CACACA_negctrl_site1444],9.74
14,TAATAAATAAGACACACACACATATATATATATTAT [CACACA_site1389],10.3
15,AAAAAAAAAAGACACACACACACACTAATACATACA [CACACA_site6473],11.4
16,TATACAAGTATATAGGTGCATATATAAGTATATATT [GTGCAC_site9994],9.69
17,CACACGCACGGACACACACACAAAAAAAAAAAGAAA [CACACA_site6378],10.3
18,AAACCGTGGGAGCACACACACACACGCGCACATATA [CACACA_site6288],10.5
19,AATAAAAAAAAACGCACACACAAATATATTCCATTC [CACACA_site1224],10.4
20,ATATATATGAATACATGTACGTATTTGTCTATGTAT [XGTACX_site8306],9.81
21,AAAACAAACGGACACACACACATATATATATATATA [CACACA_site5924],10.5
22,ATGTGTTTCTTCAATTGTACTAAAAGGTATATATTG [XGTACX_site4608],9.63
